# According to PubChem BioAssay AID1347076 (National Center for Advancing Translational Sciences (NCATS), 2019):
# The campaign covered roughly 400,000 compounds. About 13,000 (3.2%) were called active. Another 18% or so got no clear call; they are omitted. The entries come from a sample that favours actives as a whole. Values without a mark were called inactive. Calls follow the shape of the dose curve; as a rule, active = well fitted cell-killing curve with a large enough effect; inconclusive = small, poorly fitted or top-dose-only effect, or effect the other way; inactive = flat fitted curve, though single readings scatter.
# Experiment: qHTS assay for MDR1-selective chemotherapeutics: Primary screen using the drug-selected MDR subline cells KB-V1; also: nearly all actives have a fitted effect of over 60% in size
# Conditions: KB-V1 MDR cells viability, CellTiter-Glo, 72 h; series mostly up to 46.1 µM; activity change, negative = cytotoxicity: at the top concentration
# Method in brief: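 Compound-treated KB-V1 multidrug-resistant cells, 72 h, 37 degrees C; viability by CellTiter-Glo. Fitted qHTS curves give the values.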
# % is scaled to controls: 0 for no effect and ±100 for the full control effect; potency is read from the fitted curve at half-maximal effect.
SMILES,"activity change, negative = cytotoxicity",Potency
COc1ccccc1CNc1nccn(-c2ccc(F)cc2)c1=O,5.14%,
CC(C)c1cc(C(=O)NC2CCCCCC2)c2ccccc2n1,-27.2%,
Cc1ccc2cccc(NC(=O)C(C)Oc3ccc(C)c(C)c3)c2n1 (configuration not stated),0.037%,
Cc1cccc(Cn2c(CN3CCC(C(=O)NCc4ccccc4Cl)CC3)cc3ccccc32)c1,4.63%,
CC(C)Oc1ccc(CCC(=O)NNC(=S)NCc2ccccc2)cc1,0%,
CCCS(=O)(=O)NC(=O)C1(C)CCN(C(=O)c2sccc2C)C1 (configuration not stated),2.03%,
COc1ccc(OCC(=O)Nc2cc(C)c(Cl)cc2OC)c([N+](=O)[O-])c1,0%,
Nc1ncnc2c1ncn2[C@@H]1O[C@H](CNC(=O)[C@H](N)Cc2cccnc2)[C@@H](O)[C@H]1O,6.11%,
O=C(Oc1ccc(-c2nc(-c3ccccn3)no2)cc1)c1ccccc1,,7.31 µM (active)
COc1ccccc1N1CC(O)=C(c2nc3ccccc3s2)C1=N,,10.3 µM (active)
Fc1ccc(N2CCN(Cc3cnc(Oc4ccc(Br)cc4)s3)CC2)cc1,0%,
C[C@H](NC(=O)[C@@H]1CCCN1C(=O)[C@@H]1CCCN1C(=O)c1ccccc1)c1ccccc1,0.427%,
CCOC(=O)C1CCCN(C(=O)c2cc(-c3cccs3)oc2C)CC1 (configuration not stated),-0.946%,
COc1cccc(NC(=O)CSc2nnc(-c3cccnc3)o2)c1,-1.74%,
Cc1ccc(C)c(NC(=S)NNC(=O)c2csc(C)c2)c1,,18.4 µM (active)
Cc1nccn1-c1ccc(NC(=O)[C@H]2O[C@@H](n3ccc(=O)[nH]c3=O)[C@H](O)[C@@H]2O)cc1,24.1%,
CC(C)n1ncc2c(C(=O)N3CCN(Cc4cccs4)CC3)cc(C3CC3)nc21,-27.5%,
CN(C)C(CNC(=O)c1cc(Br)c(Br)s1)c1ccco1 (configuration not stated),10.7%,
COC(=O)c1cc(NC(=O)c2cc(C(C)(C)C)nn2Cc2cccc(C)c2)ccc1N1CCOCC1,,8.2 µM (active)
CCNC(=S)Nc1ccc2c(c1)c(=O)n(C)n2Cc1ccc(Cl)cc1,-0.147%,
N#Cc1ccc(OCC(=O)Nc2nc(-c3ccccn3)cs2)cc1,-0.182%,
CCOc1ccc(CCN2C(=O)C(=O)N([C@@H](CC(C)C)CN3CCC[C@H]3CN3C(=O)C(=O)NC[C@@H]3Cc3ccccc3)C[C@@H]2CC(C)C)cc1,-16.9%,
COc1cccc(NC(=O)C2CCN(c3cc(C)nc4c(-c5ccc(Cl)cc5)c(C)nn34)CC2)c1,-8.13%,
CNC(=O)c1ccc(CN(C)C(=O)c2cc(C3CC3)nc3c2cnn3C(C)C)cc1,-2.66%,
CC1CCCCN1CC(=O)N1CCCc2c1c(=O)oc1ccc(OCc3ccccc3)cc21 (configuration not stated),-18%,
C[C@H]1CN([C@@H](C)CO)C(=O)CCCn2cc(nn2)CO[C@@H]1CN(C)S(=O)(=O)c1cccc(C#N)c1,-8.91%,

SMILES,"activity change, negative = cytotoxicity",Potency
Oc1ccc(-c2nc3ccccc3nc2-c2ccc(O)cc2O)c(O)c1,8.6%,
O=C(NCc1nnnn1-c1ccc(Cl)cc1)c1ccc2c(c1)OCO2,-9.69%,
CC(=O)c1sc(N2C(=O)c3oc4ccccc4c(=O)c3C2c2ccc(C)cc2)nc1C (configuration not stated),25%,
COc1ccc(Cn2c(C)c(C)c(C#N)c2NC(=O)Nc2ccc(F)cc2)cc1,18%,
CC1=C(C(=O)N(C(C)C)C(C)C)CC(CC(=O)NCC2CCCCC2)C(=O)N1Cc1ccccc1 (configuration not stated),-6.01%,
O=C(C[C@H]1CC[C@H]2[C@@H](COC[C@H](O)CN2C(=O)c2ccccn2)O1)N1CCN(c2ccccc2)CC1,-1.19%,
CC(=O)Nc1ccc(-c2ccnc3c2CC(C(=O)NC(C)C)O3)cc1 (configuration not stated),-3.89%,
CSc1ccc(CN2CCC2(C)C(=O)Nc2ccc(C)c(O)c2)cc1 (configuration not stated),,inactive
Cc1onc(-c2ccc(F)cc2F)c1C(=O)Nc1cccc(C(F)(F)F)c1,-23.5%,
CN(C)C1CN(Cc2cn(Cc3ccccc3)nn2)S(=O)(=O)C1 (configuration not stated),12%,
Cc1ccnc(N2CCCC(C(=O)NC3CC3)C2)n1 (configuration not stated),-14.5%,
COc1ccc(S(=O)(=O)N2CCN(C(=O)NC3CCCCC3)CC2)cc1,2.42%,
Cc1cc([N+](=O)[O-])ccc1NC1CCCC1,,16.4 µM (active)
COc1ccc(-c2noc(CSc3nc4ccc(C)cc4[nH]3)n2)cc1,-28.5%,
COc1ccc(C(=O)NC2CC2)cc1OC1CCN(Cc2ccc(SC)cc2)CC1,-8.65%,
CCCNC(=O)C1(C)CCN(C(=O)c2cc(F)ccc2C)C1 (configuration not stated),4.07%,
CCc1nc(N2CCN(C(C)=O)CC2)c2c3c(sc2n1)CCCC3,0.835%,
COC(=O)C[C@H]1C[C@@H]2c3cc(N(C)C)ccc3O[C@@H]2[C@H](CO)O1,12%,
CC1(C(=O)NCc2ccc3c(c2)OCO3)CCN1C(=O)Cc1cccc2ccccc12 (configuration not stated),2.6%,
CC(C)Nc1ncnc2c1nnn2Cc1ccccc1,-10.4%,
COc1ccc(C(=O)O/N=C(\N)Cc2ccc(Cl)cc2Cl)cc1OC,,23.1 µM (active)
Cc1ccc(F)c(S(=O)(=O)NC(=O)C2(C)CCN2C(=O)CCc2cccs2)c1 (configuration not stated),2.1%,
O=C(NNC(=O)C1CCN(c2ncccn2)CC1)c1ccccc1,1.32%,
Cc1noc(C)c1C(=O)Nc1ccccn1,-0.416%,
CCc1nc2c(OCCC3CCCCC3)cccn2c1N(C)C(=O)c1ccco1,0.295%,
COc1ccc(/C=C(/NC(=O)c2ccccc2)C(=O)Nc2cccc(C(=O)O)c2)cc1,9.03%,

SMILES,"activity change, negative = cytotoxicity",Potency
CC(C)C[C@H]1CNC(=O)C(=O)N1C[C@@H]1CCCN1C[C@H](Cc1ccccc1)N1C[C@H](CC(C)C)N(CC2CCCCCC2)C(=O)C1=O,1.82%,
CO[C@H]1O[C@@H]2O[C@@]3(C)CC[C@@H]4[C@@H](C)CC[C@@H]([C@H]1C)[C@@]24OO3,15.3%,
O=C1NC[C@H](Cc2ccc(O)cc2)N(C[C@H]2CCCN2C[C@H](Cc2ccccc2)N2C[C@H](Cc3ccccc3)N(CCc3ccccc3)C(=O)C2=O)C1=O,10.8%,
O=C(Cn1c(-c2ccc(Cl)cc2)noc1=O)N1CCN(c2ccccc2F)CC1,,9.2 µM (active)
FC(F)(F)Oc1ccccc1C(c1nnnn1C1CCCCC1)N1CCN(C/C=C/c2ccccc2)CC1 (configuration not stated),0%,
CCOC(=O)c1c(C)[nH]c(C)c1S(=O)(=O)N1CCCC(C(=O)NCc2ccccc2Cl)C1 (configuration not stated),27.7%,
Oc1cc2c(cc1O)CN(C(=S)NCCc1ccc(Cl)cc1)CCC2,,14.6 µM (active)
CN(NC(=O)c1ccccc1F)c1nc(C(F)(F)F)nc2ccccc12,-12%,
COc1ccc(CC(N)c2csc(NC(=O)NC(c3ccccc3)c3ccccc3)n2)cc1 (configuration not stated),3.62%,
O=C(Cn1nnc(-c2ccc(CN3CCOCC3)cc2)n1)NC1CCCCC1,,23.1 µM (active)
COc1ccc(S(=O)(=O)N2CCOCC2)cc1NC(=O)CC1CC2CCC1C2 (configuration not stated),-15.9%,
CCN(CC)c1ccc(/C=C/c2c(C)cnc3ccc(C)cc23)cc1,-20.4%,
CN1CCn2cnc(C(=O)NCC(=O)OC(C)(C)C)c2C1=O,15.1%,
COC(=O)c1sc2ncccc2c1-n1c(C)ccc1C,6.85%,
COc1ccc(CCNC(=O)CSc2nc3[nH]ncc3c(=O)n2-c2cccc(C(F)(F)F)c2)cc1OC,0.314%,
Cc1cccc(N=C2NC(=O)/C(=C/c3cn(C)c4ccccc34)S2)c1,,14.6 µM (active)
COC(=O)c1sccc1NC(=O)c1csc2c1CCCC2,,14.6 µM (active)
COc1cc(-c2nnc(NC(=O)CS(=O)(=O)c3ccc(Cl)cc3)o2)cc(OC)c1OC,-2.72%,
COc1ccccc1CC1(C)C(=O)Nc2ccc(OC(F)(F)F)cc21 (configuration not stated),22.6%,
C[C@@H]1CN([C@H](C)CO)C(=O)CCCn2cc(nn2)CO[C@H]1CN(C)S(=O)(=O)c1ccc(Oc2ccccc2)nc1,-17.3%,
C[C@H]1CN(c2ccc(Br)cc2)C(=O)[C@@H]1CC(=O)Nc1ccc(Br)cc1,-5.07%,
COc1ccc(C2=NN(C(=O)CSc3nnnn3C)C(c3ccco3)C2)cc1 (configuration not stated),56%,
CCc1oc(-c2ccc(OC)cc2)c(C(=O)OCCCCCO)c1C(C)OCCO (configuration not stated),2.82%,
COC(=O)c1cc2occc2n1Cc1nc(-c2ccc(C)cc2)oc1C,-14.7%,
COc1ccc(C(=O)Nc2cccc(NC(=O)c3ccc(OC)cc3OC)n2)c(OC)c1,-11.6%,
C/C(=C\c1ccccc1)C1NC(=O)c2c(sc3c2CCCC3)N1 (configuration not stated),0%,

SMILES,"activity change, negative = cytotoxicity",Potency
COCCn1c(CN(Cc2ccccc2)Cc2ccccc2)nc2c1c(=O)n(C)c(=O)n2C,-15.9%,
CC(C)c1ccc(S(=O)(=O)Nc2ccc(O)c(Sc3nc4ccccc4s3)c2)cc1,,16.4 µM (active)
COC(=O)c1cc(NC(=O)CCS(=O)(=O)c2cc(Br)cc3c2N(C(=O)C2CC2)CC3)cc(C(=O)OC)c1,7.94%,
Cc1ccccc1NC(=O)Cc1nc(COC(=O)CNC(=O)c2ccc(Cl)cc2Cl)cs1,19.5%,
COc1ccc(-n2c(-c3ccc(Cl)cc3)n[nH]c2=S)c(OC)c1,4.94%,
CC12CCC(C(=O)N(c3cccc(Cl)c3)C1=O)C2(C)C (configuration not stated),-8.2%,
COc1ccc(/C=C(\NC(=O)c2ccc(OC)c(OC)c2)C(=O)NCCc2c[nH]c3ccccc23)cc1,-26.9%,
CCn1c(C(O)c2cc(OC)ccc2OC)nc2ccccc21 (configuration not stated),0%,
COc1ccc(OCCNC(=O)c2cc(C3CC3)nc3c2cnn3C(C)C)cc1,,8.2 µM (active)
CC(=O)N1c2ccc(S(=O)(=O)N3CCCC(C(=O)Nc4cccc(Cl)c4)C3)cc2CC1C (configuration not stated),-8.22%,
O=C(Nc1cccc2ccccc12)N1CCN(Cc2ccc3c(c2)OCO3)CC1,,16.4 µM (active)
COc1ccc(CNS(=O)(=O)c2cc(-c3cc(C)no3)ccc2C(C)C)cc1,,13 µM (active)
CCN(CC)S(=O)(=O)c1cc(C(=O)Nc2ccccn2)ccc1C,,23.1 µM (active)
Cc1ccccc1S(=O)(=O)N1[C@@H](c2cccc(Cl)c2)C(C(=O)OC(C)(C)C)=CC[C@H]1c1ccc(Cl)cc1,0%,
OC[C@@H]1CN(Cc2cccs2)C[C@H](n2cnc3c(Nc4ccccc4)ncnc32)O1,-0.405%,
COc1ccc(-c2ccc(CN3C(C(C)C)C(=O)N(Cc4cn(CC5CCCCC5)nn4)CCS3(=O)=O)cc2)cn1 (configuration not stated),-16.7%,
NC(=O)c1ccccc1N(Cc1ccccc1)S(=O)(=O)c1ccccc1,0%,
OC[C@@H]1CN(Cc2ccc(-c3ccccc3)cc2)C[C@H](n2cnc3c(NC4CCCC4)ncnc32)O1,-23.1%,
O=S(=O)(Nc1ccc2nc(-c3cccc(Cl)c3)oc2c1)c1ccccc1,2.99%,
O=C(O)CCCCCNc1ncnc2ccc(Br)cc12,-28.3%,
CC(NC(=O)c1cccc2ccccc12)c1ccc2c(c1)CCCC2 (configuration not stated),,20.6 µM (active)
Cc1ccc(S(=O)(=O)N2C[C@H]3C(=O)C[C@@H](c4cccc5ccccc45)N(S(=O)(=O)c4ccc(C)cc4)[C@H]3C[C@H]2c2ccc(Cl)cc2)cc1,7.7%,
Cc1ccc(-c2csc3nnc(SCC(=O)NCc4ccco4)n23)cc1,,9.2 µM (active)
COc1ccc(CN(C(=O)c2cccs2)c2nccs2)cc1OC,-25.9%,
